# A selection: hits, their analogues and other compounds. The true share with any hit is near 2.6%.
# EBV LMP1 NFkB = EBV LMP1-driven NF-kappaB luciferase reporter inhibitors, primary screen, cell-based, luminescence, single point. LMP1-induced NF-kappaB luciferase reporter cells. inhibition, % at 12.5 µM. 350,000 tested, 0.69% active. AID 504558, 2011; in the data active means inhibition above about 41%; inconclusive means no clear call, values can overlap the other calls;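 further: 0% = neutral control wells and 100% = reference inhibitor control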
# TROY signal inh = inhibitors of TROY-driven NF-kB signaling, primary screen, Q293 LMP1-TROYcd cells, NF-kB luciferase, uHTS. AID 1347056, 2019. 360,000 tested, 0.98% active. inhibition, % at 10 µM. Q293 LMP1-TROYcd NF-kB luciferase reporter, 4 h;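 active means compounds whose plate-normalised and pattern-corrected inhibition of the luciferase reporter signal at the single screening dose is 50% or more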
# LGR2 antag = inhibitors of bursicon-induced LGR2 CRE-luciferase signal, primary screen, cell-based, HEK293, CRE-luciferase reporter, bursicon stimulation. 380,000 tested, 0.35% active. inhibition, % at 9.99 µM. bursicon-stimulated, 4 h. AID 720647, 2013;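 active means drop in luminescence signal, shown as inhibition above about 50% in the replicate tests, limit read from the data, passing the limit was not always enough; inconclusive means probably only some replicates passing the limit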;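 further: agonist challenge used bursicon conditioned medium at about half maximal strength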
# TWEAK Fn14 block = inhibitors of TWEAK-Fn14 signaling, primary screen, luciferase reporter cells, uHTS; AID 1159606, 2016; 360,000 tested, 2% active; TWEAK-stimulated Fn14 reporter cells, luciferase luminescence, 8 h; inhibition, % at 10 µM; in the data active means inhibition above about 50%
# EWS-Fli block = EWS/Fli-driven NR0B1 reporter inhibitors, primary screen, A673 cells, NR0B1 luciferase, luminescence, MLPCN library; viability-normalised; inhibition, % at 12.6 µM; 350,000 tested, 0.67% active;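 active means mean inhibition of at least 50% after viability correction, with every replicate also passing that limit; inconclusive means mean reaches 50% but only one of two replicates passes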;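 further: firefly luciferase signal divided by Alamar Blue viability fluorescence both relative to DMSO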
# * = called active by the depositor; ? = inconclusive; · = not tested or not shown; ! = a repeat was not active.
SMILES,EBV LMP1 NFkB,TROY signal inh,LGR2 antag,TWEAK Fn14 block,EWS-Fli block
CCN(CC)S(=O)(=O)c1cc(NC(=O)Cn2ncc(Cl)c(Cl)c2=O)ccc1C,-60,89*,25,98*,47
Cc1cc(C=C2C(=O)c3ccccc3C2=O)c(C)n1-c1ccccc1,13,31,·,89*,·
c1ccc(-c2cc(-c3nnc4n3N=C(c3ccc5ccccc5c3)CS4)[nH]n2)cc1,0,6,0,68*,·
O=C(C[C@@H]1C[C@H]2c3cc(NS(=O)(=O)c4ccc(F)cc4)ccc3O[C@H]2[C@H](CO)O1)NCc1cc(F)ccc1F,·,·,-11,·,14
CC1C(=O)CCC1(C(=O)O)c1ccccc1 (stereo not drawn),6,-3,0,98*,·
O=C(Nc1ccc(NC(=O)c2ccco2)cc1)c1ccc2c(c1)OCO2,2,·,-26,68*,·
CN1C(=O)c2cc(NC(=O)c3ccc(Cl)cc3)ccc2OC[C@H]2O[C@H](CC(=O)O)CC[C@@H]21,·,·,16,·,1
CC=Cc1ccc2n(c1=O)C[C@H]1[C@H](CO)[C@@H](C(=O)NC3CCC3)[C@@H]2N1Cc1cccnc1 (mixture of isomers),·,·,-10,·,0
COc1cc(/C=C2\N=C(C)OC2=O)cc(Cl)c1OC(C)=O,5,-8,-6,2,8
C=CCc1cccc(/C=N/NC(=O)CNc2cccc3ccccc23)c1O,12,46,·,69*,6
C[C@@H]1CN([C@@H](C)CO)S(=O)(=O)c2ccc(C#CCN(C)C)cc2O[C@@H]1CN(C)S(C)(=O)=O,·,·,3,·,2
Cc1ccc2nc(Cl)c(C3CC(c4ccco4)=NN3S(C)(=O)=O)cc2c1 (stereo not drawn),-7,-39,-10,-40,-1
O=C(NCCCSc1ccccc1)c1cc(Br)ccc1O,-4,35,18,51*,·
CC1(C(=O)NCc2ccccc2)Cc2c(-c3cccc(C(N)=O)c3)ccnc2O1 (stereo not drawn),·,-7,-20,2,58*
Oc1c(C(Nc2nccs2)c2ccc(C(F)(F)F)cc2)ccc2cccnc12 (stereo not drawn),73*,1,21,9,?
CC(C)(C)[S@](=O)N1Cc2cc(C(=O)NCc3ccncc3)nc(-c3cccc(-c4ccncc4)c3)c2[C@@H]1CCO,·,·,11,·,3
COc1cccc(/C=C(\C#N)c2nc3ccc(C)cc3[nH]2)c1OCC(=O)O,-11,-25,-30,1,7
Oc1[nH]c2ccccc2c1C=Nc1ccc2c(c1)OCCO2,-35,81*,·,43,·
C[C@@H]1CCCCO[C@H](CN(C)Cc2ccccc2)[C@H](C)CN([C@H](C)CO)C(=O)c2cc(N(C)C)ccc2O1,·,·,-10,·,-1
COc1ccc2oc(C(=O)Nc3ccc(C)cn3)c(C)c2c1,-11,-47,-52,11,-48
Cc1cc(/C(N)=N/OC(=O)c2ccccc2Cl)no1,24,22,84*,54*,17
Cc1ccc(S(=O)(=O)Nc2ccc3c(c2)CC(=O)N([C@H](C)CO)C[C@H](C)[C@H](CN(C)S(=O)(=O)c2ccc(F)cc2)O3)cc1,·,·,11,·,6
Cc1nn(-c2ccccc2)nc1C(=O)Nc1nnc(C(F)(F)F)s1,10,52*,9,11,0
Cc1cc(C(=O)Cn2nc(C(=O)O)c3ccccc3c2=O)c(C)n1C1CC1,-4,-7,-42,13,-38
C[C@H]1CN([C@@H](C)CO)C(=O)Cc2cc(NS(=O)(=O)c3cccs3)ccc2O[C@@H]1CN(C)C(=O)NC1CCCCC1,·,·,-1,·,-10
SMILES,EBV LMP1 NFkB,TROY signal inh,LGR2 antag,TWEAK Fn14 block,EWS-Fli block
CCOC(=O)N1CCN(C(=O)COC(=O)c2cc(Cl)c(O)c(Cl)c2)CC1,4,17,-26,72*,3
COc1cccc2sc(Nc3nc4ccc(NC(C)=O)cc4s3)nc12,-1,-40,·,51*,-3
CC1=C(C(=O)Nc2cccc(F)c2)C(c2ccsc2)C2=C(CC(C)(C)CC2=O)N1 (stereo not drawn),-7,9,2,-4,54*
C[C@H](CO)N1C[C@H](C)[C@@H](CN(C)C(=O)Nc2ccc(C(F)(F)F)cc2)Oc2c(NC(=O)Nc3ccccc3)cccc2C1=O,9,-6,21,-18,64*!
COc1ccc(CN(C)C[C@@H]2OCCCC[C@@H](C)Oc3ccc(NC(=O)Nc4cccc5ccccc45)cc3C(=O)N([C@@H](C)CO)C[C@H]2C)cc1,·,·,13,·,64*
O=C(OCc1cc2ccccc2[nH]c1=O)c1cccs1,7,43,-14,57*,8
c1ccc(-c2cn3nc4c(nc3n2)CCCC4)cc1,64*,6,68*,-1,·
COc1ccc2[nH]cc(CCNC(C)=O)c2c1,4,-3,-15,-6,-7
CO[C@@H]1CN(C)C(=O)c2ccc(NS(=O)(=O)c3ccc(Cl)cc3)cc2OC[C@H](C)N(C)C[C@@H]1C,·,·,-5,·,5
Cc1ccc(S(=O)(=O)N(C)C[C@H]2Oc3c(NC(=O)Nc4ccccc4)cccc3C(=O)N([C@@H](C)CO)C[C@H]2C)cc1,·,·,8,·,18
O=C(C1CCCC1)N1CC2(C1)[C@H](c1ccccc1)[C@H](CO)N2Cc1nccs1,·,·,3,·,-15
CC(=O)N1[C@@H]2c3ccc(C4=CCCCC4)c(=O)n3C[C@H]1[C@H](CO)[C@H]2C(=O)NC1CCCC1,·,·,3,·,8
C[C@@H]1CCCCO[C@@H](CN(C)Cc2ccc3c(c2)OCO3)[C@H](C)CN([C@H](C)CO)C(=O)c2cc(NC(=O)Nc3cccc4ccccc34)ccc2O1,·,·,3,·,71*
Brc1ccc2nc(N3CCN(c4ccccc4)CC3)sc2c1,-9,-28,-34,-56,-22
Cc1ccccc1CSc1nc(C(C)(C)C)cc(=O)[nH]1,-11,65*,-23,2,10
O=C(C[C@H]1CC[C@H]2[C@@H](COC[C@@H](O)CN2S(=O)(=O)c2cccc(F)c2)O1)Nc1ccccc1,·,·,0,·,·
COC(=O)c1cc(NC(=O)CN(C)Cc2ccccc2)cc(C(=O)OC)c1,-6,14,0,86*,4
CCOCCCNC(=O)c1cc2c(=O)n3cccc(C)c3nc2n1C,-7,-2,17,-3,52*
COc1ccc(-c2ccc(C3[C@@H]4CN(S(=O)(=O)c5cccc(C)c5)C[C@H]3N4)cc2)cc1 (stereo partly drawn),·,·,-25,·,-5
Cc1onc(-c2ccccc2)c1CNC(=O)Nc1ccc(C(F)(F)F)cc1,22,50*,21,9,8
CCN(C(C)=O)c1cnc(C=NNC(N)=S)c2ccccc12,-2,-6,15,-15,4
Cc1ccc(C(=O)NCCSC(C)(C)C)cc1,17,16,3,52*,·
COc1ccc(C(=O)Nn2c(SCc3ccc([N+](=O)[O-])cc3)nc3ccccc3c2=O)cc1,3,76*,·,73*,·
C=CCn1c(SCC(=O)Nc2sccc2C(N)=O)nc2sc(C)c(C)c2c1=O,-3,51*,·,49,·
C[C@H]1CN([C@@H](C)CO)S(=O)(=O)c2ccc(-c3cccc(C(=O)N(C)C)c3)cc2O[C@@H]1CN(C)Cc1ccc2c(c1)OCO2,·,·,8,·,28

# Source: PubChem BioAssay
